This passage reports max activation results from PubChem BioAssay AID977607 (Broad Institute, 2014).

Each structure is given as a SMILES string. In all, about 1,500 compounds went through this assay and about 460 (31%) were called active. Another 1% or so got no clear call; they are omitted. A selection follows. Potency and affinity values are given separately. Values without a mark were called inactive.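 The calls were made as follows: active = curve reaches 40% activation over neutral controls at an AC40 no higher than the top valid tested concentration; inconclusive = no clear call, values can overlap the other calls; inactive = signal moving opposite to the expected increase, and the rest.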

The nature of the assay: GLuc-reported insulin release enhancers, glucose-stimulated beta cells – cell-based, INS-1E, Gaussia luciferase, luminescence, cherry-pick, set 2, dose response (AID 977607).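 Also: 0% = median of the plate neutral control wells.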 The note with it: INS-1E GLuc insulin secretion reporter, 2-3 h, active compounds read high.
Setting [1] is: at 35 µM, 100% = signal doubled over neutral wells unless noted.

On to `FC(F)(F)c1ccc(Cl)c(-n2c(Cc3cccs3)n[nH]c2=S)c1`, for which, under setting [1], the max activation is -14.3% [at 0.005 µM, 100% = signal doubled over neutral wells].
The same measure, in the same setting: as for `COc1ccc(/C=C2/SC(=O)N(NS(=O)(=O)c3ccccc3)C2=S)cc1OC`, the figure is -21.6% [at 0.015 µM, 100% = signal doubled over neutral wells]; as for `CC1(C)CCCC(C)(C)N1CC(O)COCCOc1ccc(Br)cc1` (stereo not drawn), -12.4%.
Still for that read-out and setting: then `CCS(=O)(=O)c1nc(S(=O)(=O)c2ccc(C)cc2)c(N2CCC(O)CC2)s1`, with -18.3% [at 0.42 µM, 100% = signal doubled over neutral wells]; and `Cc1ccnc(NS(=O)(=O)c2ccc(NC(=O)CCc3ccccc3)cc2)n1`, with 33.7% [at 1.2 µM, 100% = signal doubled over neutral wells]; and `Cc1ccc2c(=O)cc(C(=O)NC3CCS(=O)(=O)C3)oc2c1C` (stereo not drawn), with -12.4% [at 0.046 µM, 100% = signal doubled over neutral wells].
Turning to `COc1ccc2oc(C(=O)Nc3nnc(C)s3)c(C)c2c1`, the max activation under setting [1] was -20% [at 0.015 µM, 100% = signal doubled over neutral wells].
In the case of `CCC(=O)Nc1ccc(C(=O)N/N=C/c2cccnc2)cc1`, the max activation under setting [1] is -26.1% [at 3.8 µM, 100% = signal doubled over neutral wells].
`CCc1nc(N)nc(N)c1-c1ccc(Cl)c(N=[N+]=[N-])c1`: the max activation by setting is: (at 0.046 µM, 100% = signal doubled over neutral wells) -14.5%; (at 1.2 µM, 100% = signal doubled over neutral wells) -22.8%.
Consider `Cc1ccc(-c2csc(NC(=O)CCCc3cccs3)n2)cc1`, for which the max activation under setting [1] was 22% [at 0.42 µM, 100% = signal doubled over neutral wells].
As to `CCCc1nc2n[nH]c(N)c2c2c1COC(C)(C)C2`, under setting [1], the max activation was 19.9%.
Same read-out and setting: then `COc1ccc(CN(C)C(=O)COc2cccc(-n3cnnn3)c2)cc1OC`, with 25.6%.
Same read-out and setting: as for `COc1ccc(-c2cc(C(=O)N3CCCCCC3)no2)cc1OC`, the figure is -22% [at 3.8 µM, 100% = signal doubled over neutral wells].
Same read-out and setting: then `COc1ccccc1CNS(=O)(=O)c1cc(-c2cc(C)no2)ccc1C(C)C`, with -29.2%; and `COCCNC(=O)c1ccc(N(C)S(=O)(=O)c2ccc(OC)c(OC)c2)cc1`, with 19.5% [at 0.005 µM, 100% = signal doubled over neutral wells]; and `C=CCc1cccc(/C=N/NC(=O)CCC(=O)Nc2ccc(C)cc2)c1O`, with -34.3%.
For `O=C(N/N=C/c1cc(Cl)ccc1O)c1ccc(Br)cc1`, the max activation under setting [1] is -24.4% [at 3.8 µM, 100% = signal doubled over neutral wells].
